Source: PubChem (several laboratories)
Sampled rows, rich in hits. Any-hit rate of the full collection: about 4.3%.
MITF TRPM1 HTS – activators of MITF-driven TRPM1 promoter activity in SK-MEL-5 cells. SK-MEL-5 TRPM1-promoter luciferase, 24 h; % of positive control, neutral wells = 0. activation, % at 12.5 µM. 0.75% of 300,000 active. AID 588334;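 active = mean activation of at least 80% with every replicate also reaching 80%; inconclusive = mean reaches 80% but some replicate falls short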;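 note: 0% = neutral control wells and 100% = parthenolide positive control wells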
FGF22 binding – binders of recombinant human FGF22 by thermal shift; 1.5% of 340,000 active; Q9HCT0; activity (Tm shift, normalised), % at 9.99 µM; SYPRO orange fluorescence; percent of sucrose octasulfate shift, DMSO zero;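 active = mean Tm shift, scaled 0 neutral to 100 positive control, at about 1.3% or above, every replicate too, limit read from the data; inconclusive = no clear call, values can overlap the other calls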
Target sequence (Q9HCT0 whole entry, looked up): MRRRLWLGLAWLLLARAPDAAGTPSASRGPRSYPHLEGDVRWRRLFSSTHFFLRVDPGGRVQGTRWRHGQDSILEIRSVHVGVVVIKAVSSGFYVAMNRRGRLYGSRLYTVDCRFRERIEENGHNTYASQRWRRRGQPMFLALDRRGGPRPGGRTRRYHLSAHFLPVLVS
MLL AF4-AF9 inh – blocks AF4 peptide binding to human AF9 | AlphaScreen, biotin-AF4 peptide binding to FLAG-AF9 | P42568 | inhibition, % at 10 µM | 0.47% of 350,000 active;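 active = every replicate reaching a set inhibition limit, whatever the replicate mean, cut at about 25% in these data; inconclusive = mean inhibition reaches that limit but some replicates miss it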;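 note: 0% = plate neutral control median and 100% = total signal loss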
esBAF inh – inhibitors of esBAF chromatin remodeling in mouse ES cells; Bmi1-luciferase knock-in reporter, 24 h; 100% = twice the neutral-well signal; 2% of 350,000 active; AID 602393; reporter increase, % at 12.5 µM; in the data active = activation above about 40%; inconclusive = no clear call, values can overlap the other calls;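 note: 0% = median of the plate's neutral control wells and 100% = double that signal; a rise in the Bmi1 reporter signal indicates esBAF inhibition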
SMARCA2 activ – increases SMARCA2 function in MMTV reporter cells; MG213 cells, MMTV-luciferase reporter, dexamethasone, overnight; activation, % at 9.1 µM; 1% of 370,000 active; AID 652017; in the data active = activation above about 7.8%;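 note: 0% = vehicle wells and 100% = reference activator wells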
Wnt bcat act – activators of Wnt/beta-catenin signaling. 1.2% of 300,000 active. activation, % at 9.35 µM. Wnt/beta-catenin reporter cell assay, activator, plate reader; in the data active = activation above about 30%, passing the limit was not always enough; inconclusive = no clear call, values can overlap the other calls;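 note: 0% = neutral control wells and 100% = positive control wells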
SMARCA2 act conf – SMARCA2 activation, confirmation screen | activation, % at 9.1 µM | MG213 cells, MMTV-luciferase with dexamethasone, luminescence, overnight; MG213 cells expressing E1A, Rb sequestered; DMSO wells 0%, reference activator 100% | 30% of 3,500 active | shares compounds with SMARCA2 activ;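 active = activation above its plate's cutoff, the mean activation of tested wells plus 3 SD, cut at about 7.9% in these data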
VP16 Luc act – activates GAL4-VP16 luciferase, flagging SMARCA2 activator hits; activation, % at 9.1 µM; AID 686939; shares compounds with SMARCA2 activ; HEK293 GAL4-VP16 pG5luc reporter, luciferase luminescence; scaled: DMSO wells 0%, SAHA wells 100%; 41% of 3,500 active;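 active = activation above the solvent-only control well mean plus 3 SD, averaged across control plates, cut at about 5.2% in these data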
* hit, by the source's call; ? = inconclusive; / = no result shown.

SMILES | MITF TRPM1 HTS | FGF22 binding | MLL AF4-AF9 inh | esBAF inh | SMARCA2 activ | Wnt bcat act | SMARCA2 act conf | VP16 Luc act
COc1ccc(OCCN2CCC(C(=O)NC(c3ccc(F)cc3)c3ccc4ccccc4n3)CC2)cc1 (stereo not drawn) | / | 0 | 5 | 3 | 9.6* | -3 | -4 | -1
C/C=C/c1ccc([C@@H]2[C@H](CO)N(Cc3cncnc3)C23CN(C(C)=O)C3)cc1 | / | 0 | -3 | / | / | / | / | /
Cc1ccc(S(=O)(=O)N(C)C[C@H]2Oc3c(NC(=O)Nc4ccc(C(F)(F)F)cc4)cccc3C(=O)N([C@@H](C)CO)C[C@H]2C)cc1 | / | 0 | 3 | 13 | / | / | / | /
COC(=O)CNC(=O)COC(=O)c1ccc(OC)c([N+](=O)[O-])c1 | -5 | 0 | 2 | / | 9.1* | -2 | -1 | -1
COc1ccccc1NC(=O)N1C[C@@H](O)COC[C@@H]2O[C@H](CC(=O)N3CCC(Cc4ccccc4)CC3)CC[C@H]21 | / | 0 | / | 1 | / | / | / | /
CCOc1ccc(-c2ccc(SCC(=O)Nc3nnc(CC)s3)nn2)cc1 | 66 | 1 | -3 | / | 3 | 11 | / | /
COc1cccc(/C=N/N2CCOCC2)c1O | 47 | 0 | -1 | / | 10* | 20 | 4 | 3
S=c1[nH]ncn1/N=C/c1ccc(N2CCOCC2)cc1 | / | / | / | ? | 9.2* | 4 | 9.2* | 11*
N#Cc1ccsc1NC(=O)CSc1nnc(-c2ccccc2)o1 | -4 | / | / | 35 | 19* | 1 | 1 | 1
Cc1ccc(CCNC(=O)CCS(=O)(=O)c2cc3c(cc2C)NC(=O)CO3)cc1 | / | 0 | 2 | -7 | 12* | -1 | 2 | -1
Cc1noc(C)c1S(=O)(=O)Nc1ccc2c(c1)CC(=O)N([C@@H](C)CO)C[C@H](C)[C@H](CN(C)C(=O)NC1CCCCC1)O2 | / | 0 | -2 | 3 | / | / | / | /
Cc1ccc(C(=O)Nc2cccc(-c3cnc4ccccc4n3)c2)cc1 | 22 | / | / | 14 | 2 | / | / | /
COc1ccccc1OCCNC(=O)CNC(=O)c1ccc(Cl)c(Cl)c1 | -19 | 0 | -1 | / | 3 | -7 | / | /
Cc1ccc(-n2ncc3c2ncn2c(C)nnc32)cc1C | ? | / | / | 39 | 9.0* | ? | 6 | 10*
NC(=O)c1ccsc1NC(=O)COC(=O)c1ccc(Cl)nc1 | 6 | 0 | -12 | 2 | -1 | 0 | / | /
CCN1CCN(c2ccc(NC(=O)c3ccc4c(c3)OCCO4)cc2C)CC1 | 21 | 0 | -12 | -1 | 11* | 26 | 7 | 7.9*
C[C@@H]1CN([C@@H](C)CO)C(=O)Cc2cc(NC(=O)CCN3CCOCC3)ccc2O[C@@H]1CN(C)C(=O)Nc1ccc(F)cc1 | / | 0 | -2 | 2 | / | / | / | /
O=C(COc1ccccc1Cl)NCCc1ccc2c(c1)OCCO2 | 29 | 0 | -1 | / | 11* | -2 | 4 | 1
O=C(O)CCS(=O)(=O)c1nc(-c2cccs2)cc(C(F)(F)F)n1 | -2 | 0 | 5 | -3 | 13* | -1 | 6 | 0
C[C@H](CO)N1C[C@H](C)[C@@H](CN(C)C(=O)Nc2ccc(F)cc2)Oc2ccc(NC(=O)CCN3CCOCC3)cc2CC1=O | / | 0 | -13 | -4 | / | / | / | /
COC(=O)C1=C(C)N(Cc2ccccc2C(F)(F)F)C(=NCc2ccc(C(F)(F)F)cc2)NC1c1cccc(Cl)c1 (stereo not drawn) | / | 0 | / | / | -4 | -14 | / | /
CC=Cc1ccc2n(c1=O)C[C@H]1[C@H](CO)[C@@H](C(=O)NCc3ccc(F)cc3)N(C)[C@@H]21 (mixture of isomers) | / | 0 | 1 | -2 | / | / | / | /
COc1ccc(S(=O)(=O)N(C)C[C@@H]2OCCCC[C@@H](C)Oc3ccc(NC(=O)C4CCCCC4)cc3C(=O)N([C@@H](C)CO)C[C@@H]2C)cc1 | / | -1 | -3 | 21 | / | / | / | /
COc1ccccc1CN1CCSCC1 | 6 | 0 | 2 | / | 9.8* | -2 | -1 | -1
CC(C)c1ccc(C(=O)OCC(=O)c2c(N)n(C)c(=O)n(C)c2=O)cc1 | 15 | -1 | 3 | 3 | -4 | 0 | / | /
